Experiment [1] addresses Tyrosine-protein kinase SYK (Homo sapiens) (UniProt P43405). The note with it: at 10 µM.
The target of experiment [2] is T1, Mitogen-activated protein kinase kinase kinase 7 (Homo sapiens) (UniProt O43318).
T1 sequence (whole entry): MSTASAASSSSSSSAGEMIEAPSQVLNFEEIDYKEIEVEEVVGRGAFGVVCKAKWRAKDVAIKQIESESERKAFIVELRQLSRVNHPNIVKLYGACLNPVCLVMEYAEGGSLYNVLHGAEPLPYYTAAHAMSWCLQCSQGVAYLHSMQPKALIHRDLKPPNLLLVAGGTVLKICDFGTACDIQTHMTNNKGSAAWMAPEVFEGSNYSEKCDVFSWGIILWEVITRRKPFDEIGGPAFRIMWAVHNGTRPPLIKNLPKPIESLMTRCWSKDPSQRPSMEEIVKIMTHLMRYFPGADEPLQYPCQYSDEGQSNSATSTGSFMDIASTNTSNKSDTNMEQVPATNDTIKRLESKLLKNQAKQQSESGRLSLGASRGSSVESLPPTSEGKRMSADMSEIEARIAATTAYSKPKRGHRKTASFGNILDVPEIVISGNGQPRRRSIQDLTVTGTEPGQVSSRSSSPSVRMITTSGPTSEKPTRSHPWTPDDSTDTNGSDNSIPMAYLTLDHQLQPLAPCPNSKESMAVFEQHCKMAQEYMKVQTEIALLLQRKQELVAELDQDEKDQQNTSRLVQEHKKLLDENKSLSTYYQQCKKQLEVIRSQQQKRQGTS
The note with it: at 1 µM.

Experiment [3] has as its target T1, Mitogen-activated protein kinase kinase kinase 7 (Homo sapiens). Conditions: at 10 µM.
Experiment [4] deals with T2, Serine/threonine-protein kinase TAO1 (Homo sapiens) (UniProt Q7L7X3).
T2 sequence (whole entry): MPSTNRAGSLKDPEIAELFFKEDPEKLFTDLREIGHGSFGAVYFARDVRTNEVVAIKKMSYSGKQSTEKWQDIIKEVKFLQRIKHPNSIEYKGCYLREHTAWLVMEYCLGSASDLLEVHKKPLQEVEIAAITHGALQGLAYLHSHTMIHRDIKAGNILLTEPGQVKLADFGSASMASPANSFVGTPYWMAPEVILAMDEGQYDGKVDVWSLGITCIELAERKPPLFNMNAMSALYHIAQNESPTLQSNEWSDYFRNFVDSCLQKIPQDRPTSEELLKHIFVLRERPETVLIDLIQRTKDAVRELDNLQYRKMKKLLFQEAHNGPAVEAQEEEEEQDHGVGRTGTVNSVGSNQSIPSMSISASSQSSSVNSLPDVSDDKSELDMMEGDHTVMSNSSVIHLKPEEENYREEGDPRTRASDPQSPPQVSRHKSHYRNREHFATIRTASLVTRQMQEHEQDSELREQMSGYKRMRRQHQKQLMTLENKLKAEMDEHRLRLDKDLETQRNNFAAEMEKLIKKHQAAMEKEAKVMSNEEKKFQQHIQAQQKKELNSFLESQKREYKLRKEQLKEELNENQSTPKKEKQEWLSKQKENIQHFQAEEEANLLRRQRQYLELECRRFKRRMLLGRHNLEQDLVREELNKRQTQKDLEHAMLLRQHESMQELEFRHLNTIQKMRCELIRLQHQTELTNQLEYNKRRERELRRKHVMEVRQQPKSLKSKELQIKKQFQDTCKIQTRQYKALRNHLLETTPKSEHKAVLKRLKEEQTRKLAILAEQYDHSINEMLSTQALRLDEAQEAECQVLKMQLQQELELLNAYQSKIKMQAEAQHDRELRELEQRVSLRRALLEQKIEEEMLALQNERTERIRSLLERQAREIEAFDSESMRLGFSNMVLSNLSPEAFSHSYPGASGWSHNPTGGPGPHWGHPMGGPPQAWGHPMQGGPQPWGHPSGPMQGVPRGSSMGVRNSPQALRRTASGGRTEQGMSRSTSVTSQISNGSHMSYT
Conditions: at 1 µM.

For experiment [5], the target named is T2, Serine/threonine-protein kinase TAO1 (Homo sapiens). The note with it: at 10 µM.
Experiment [6] concerns the target T3, Serine/threonine-protein kinase TAO2 (Homo sapiens) (UniProt Q9UL54).
T3 sequence (whole entry): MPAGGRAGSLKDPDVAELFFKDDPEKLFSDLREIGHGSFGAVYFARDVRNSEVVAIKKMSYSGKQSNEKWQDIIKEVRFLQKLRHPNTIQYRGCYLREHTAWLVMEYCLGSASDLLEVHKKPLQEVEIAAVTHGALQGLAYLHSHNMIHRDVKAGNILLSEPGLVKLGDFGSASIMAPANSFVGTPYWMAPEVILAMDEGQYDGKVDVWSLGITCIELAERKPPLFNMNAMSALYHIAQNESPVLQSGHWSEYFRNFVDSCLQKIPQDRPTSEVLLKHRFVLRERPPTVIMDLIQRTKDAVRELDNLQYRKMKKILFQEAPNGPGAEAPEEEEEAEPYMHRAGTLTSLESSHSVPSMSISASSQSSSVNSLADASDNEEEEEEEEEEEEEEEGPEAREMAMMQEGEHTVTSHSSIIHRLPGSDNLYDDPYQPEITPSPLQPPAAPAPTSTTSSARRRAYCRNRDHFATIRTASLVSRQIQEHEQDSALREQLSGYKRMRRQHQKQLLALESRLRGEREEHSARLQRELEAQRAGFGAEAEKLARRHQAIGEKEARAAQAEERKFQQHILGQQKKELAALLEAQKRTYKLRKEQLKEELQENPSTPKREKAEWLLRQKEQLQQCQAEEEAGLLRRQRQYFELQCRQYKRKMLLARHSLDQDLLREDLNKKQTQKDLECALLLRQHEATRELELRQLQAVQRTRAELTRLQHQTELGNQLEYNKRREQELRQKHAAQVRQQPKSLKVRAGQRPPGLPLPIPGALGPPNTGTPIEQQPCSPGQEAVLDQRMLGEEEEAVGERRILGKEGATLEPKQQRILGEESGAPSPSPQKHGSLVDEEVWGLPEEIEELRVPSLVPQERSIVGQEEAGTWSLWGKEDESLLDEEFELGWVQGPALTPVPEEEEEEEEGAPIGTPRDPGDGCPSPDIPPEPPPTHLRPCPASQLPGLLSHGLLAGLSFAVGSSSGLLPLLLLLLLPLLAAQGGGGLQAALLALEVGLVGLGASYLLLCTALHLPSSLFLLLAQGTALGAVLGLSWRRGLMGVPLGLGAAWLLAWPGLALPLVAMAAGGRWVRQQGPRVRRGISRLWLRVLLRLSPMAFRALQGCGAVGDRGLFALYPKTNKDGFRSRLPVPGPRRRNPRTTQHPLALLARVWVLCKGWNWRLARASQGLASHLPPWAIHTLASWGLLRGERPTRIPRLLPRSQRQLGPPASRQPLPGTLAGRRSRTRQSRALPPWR
Conditions: at 1 µM.

In experiment [7] the target is T3, Serine/threonine-protein kinase TAO2 (Homo sapiens). The note with it: at 10 µM.
Experiment [8] addresses T4, Serine/threonine-protein kinase TAO3 (Homo sapiens) (UniProt Q9H2K8).
T4 sequence (whole entry): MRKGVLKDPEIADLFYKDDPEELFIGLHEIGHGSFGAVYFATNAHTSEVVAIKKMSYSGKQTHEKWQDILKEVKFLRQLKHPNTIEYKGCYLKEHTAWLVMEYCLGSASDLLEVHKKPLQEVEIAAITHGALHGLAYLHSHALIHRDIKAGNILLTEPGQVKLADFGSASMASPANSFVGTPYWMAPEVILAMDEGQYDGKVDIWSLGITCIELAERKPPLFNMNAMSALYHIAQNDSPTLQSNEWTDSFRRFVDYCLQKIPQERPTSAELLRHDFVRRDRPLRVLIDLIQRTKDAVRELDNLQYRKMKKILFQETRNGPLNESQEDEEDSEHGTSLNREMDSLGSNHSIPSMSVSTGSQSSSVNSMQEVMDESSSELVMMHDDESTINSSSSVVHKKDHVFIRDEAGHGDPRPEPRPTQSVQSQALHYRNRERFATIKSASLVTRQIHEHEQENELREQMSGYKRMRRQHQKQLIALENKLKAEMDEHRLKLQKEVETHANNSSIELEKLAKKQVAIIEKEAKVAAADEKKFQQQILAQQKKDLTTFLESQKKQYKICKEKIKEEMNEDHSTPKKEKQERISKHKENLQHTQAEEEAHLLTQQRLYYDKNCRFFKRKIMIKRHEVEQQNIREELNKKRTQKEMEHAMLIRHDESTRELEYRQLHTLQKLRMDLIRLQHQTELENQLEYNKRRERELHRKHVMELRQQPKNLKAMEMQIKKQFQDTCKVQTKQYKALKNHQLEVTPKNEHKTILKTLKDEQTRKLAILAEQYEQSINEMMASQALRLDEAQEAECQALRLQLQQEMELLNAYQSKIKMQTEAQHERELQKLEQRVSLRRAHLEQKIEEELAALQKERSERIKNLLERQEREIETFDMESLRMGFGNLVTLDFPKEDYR
Conditions: at 1 µM.

Each structure is given as a SMILES string.

Experimental findings from ChEMBL document CHEMBL2218924, “A broad activity screen in support of a chemogenomic map for kinase signalling research and drug discovery” (Biochem J, 2013) are described below.

For the compound `COc1cc2ncnc(N3CCN(C(=O)Nc4ccc(Oc5ccccc5)cc4)CC3)c2cc1OC`, the residual activity in experiment [1] was 83%; in experiment [2], 85%; in experiment [3], 82%; in experiment [4], 94%; in experiment [5] it was 78%; in experiment [6], 95%. Moreover, the residual activity in experiment [7] is 64%; in experiment [8], 85%.
